Results filed as inconclusive are left out. Calls of active or inactive are those of the source. Rule for the calls, unless noted: active = hit-call score of the fitted dose curve at least 0.9, where 1 is the maximum; inactive = score below 0.9.
Tests used:
[1] = read-out: Monocyte Chemoattractant Protein-1 (MCP1), CCL2 (gene 6347); experiment: BSK_LPS_MCP1: BioMAP Diversity Plus: LPS Assay for Monocyte Chemoattractant Protein-1 (MCP1) Biomarker Activity (AID 2283081); details: primary human HUVEC with PBMC; actives raise or lower the signal;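 for AC50: secreted MCP-1 protein quantified by ELISA in culture supernatant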
In short: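 Human umbilical vein endothelial cells co-cultured with PBMC, LPS-stimulated; secreted MCP-1 measured by ELISA 24 h after compound addition. Bidirectional curve fitting against DMSO baseline; SRB total-protein staining in parallel cultures for cytotoxicity.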

[2] = BSK_LPS_PGE2: BioMAP Diversity Plus: LPS Assay for Prostaglandin E2 (PGE2) Biomarker Activity (AID 2283082); details: primary human HUVEC with PBMC; actives raise or lower the signal;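 for AC50: secreted prostaglandin E2 measured by ELISA in LPS-stimulated co-culture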
In short: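 Endpoint derived from bidirectional curve fitting versus DMSO of ELISA-measured PGE2 in LPS-stimulated human primary vascular co-culture (HUVEC with PBMC) harvested at 24 h.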

[3] = read-out: Macrophage colony-stimulating factor (MCSF), CSF1 (gene 1435); experiment: BSK_LPS_MCSF: BioMAP Diversity Plus: LPS Assay for Macrophage colony-stimulating factor (MCSF) Biomarker Activity (AID 2283083); details: primary human HUVEC with PBMC; actives raise or lower the signal
In short: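 HUVEC–PBMC co-culture, M-CSF measured by ELISA 24 h after chemical dosing. Fitted in both directions relative to DMSO as negative control; overt cytotoxicity assessed by SRB total-protein staining in parallel cultures.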

[4] = read-out: Tissue Factor, F3 (gene 2152); experiment: BSK_LPS_TissueFactor: BioMAP Diversity Plus: LPS Assay for Tissue Factor Biomarker Activity (AID 2283084); details: primary human HUVEC with PBMC; actives raise or lower the signal
In short: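 Human umbilical vein endothelial cells co-cultured with PBMC were dosed with compound. Cell-surface CD142 was measured by ELISA 24 h later. Activity was fitted bidirectionally against DMSO, with SRB total-protein staining in parallel cultures for cytotoxicity.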

[5] = read-out: Vascular cell adhesion molecule 1 (VCAM1), VCAM1 (gene 7412); experiment: BSK_LPS_VCAM1: BioMAP Diversity Plus: LPS Assay for Vascular cell adhesion molecule 1 (VCAM1) Biomarker Activity (AID 2283086); details: primary human HUVEC with PBMC; actives raise or lower the signal
In short: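 Primary human vascular co-culture (umbilical vein endothelium plus PBMC) stimulated with LPS received chemical; 24 h later VCAM-1 was read by ELISA. Overt cytotoxicity was assessed by sulforhodamine B staining of parallel cultures at the same time point.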

CD38, CD38 (gene 952) = experiment: BSK_SAg_CD38: BioMAP Diversity Plus: SAg Assay for CD38 Biomarker Activity (AID 2283087); details: primary human HUVEC with PBMC; actives raise or lower the signal
In short: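 Fluorescence ELISA of cell-surface CD38 served as the read-out, with either increase or decrease fitted against DMSO controls. Cells were a human umbilical vein endothelium plus PBMC co-culture under SEB/TSST-1 stimulation, measured 24 h after dosing.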

CD40, CD40 (gene 958) = experiment: BSK_SAg_CD40: BioMAP Diversity Plus: SAg Assay for CD40 Biomarker Activity (AID 2283088); details: primary human HUVEC with PBMC; actives raise or lower the signal
In short: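 HUVEC plus PBMC co-culture, superantigen-activated, with CD40 read by ELISA 24 h after dosing. Curves fitted in both directions against DMSO. Overt cytotoxicity checked by parallel SRB total-protein staining.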

CD69, CD69 (gene 969) = experiment: BSK_SAg_CD69: BioMAP Diversity Plus: SAg Assay for CD69 Biomarker Activity (AID 2283089); details: primary human HUVEC with PBMC; actives raise or lower the signal;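 for AC50: cell surface CD69 protein quantified by ELISA with fluorescence detection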
In short: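 Values derive from bidirectional fitting relative to DMSO vehicle. Cells: umbilical vein endothelium plus peripheral blood mononuclear cells, treated 24 h before fluorescent ELISA for CD69.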

[6] = read-out: Monocyte Chemoattractant Protein-1 (MCP1), CCL2 (gene 6347); experiment: BSK_SAg_MCP1: BioMAP Diversity Plus: SAg Assay for Monocyte Chemoattractant Protein-1 (MCP1) Biomarker Activity (AID 2283090); details: primary human HUVEC with PBMC; actives raise or lower the signal
In short: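 MCP-1 levels in the endothelial–PBMC SAg co-culture were quantified by ELISA at 24 h post-dosing; both increases and decreases versus DMSO scored. Cytotoxicity monitored by SRB total protein in parallel cultures.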

[7] = read-out: E-selectin (Homo sapiens) (UniProt P16581); experiment: BSK_SAg_Eselectin: BioMAP Diversity Plus: SAg Assay for Eselectin Biomarker Activity (AID 2283091); details: primary human HUVEC with PBMC; actives raise or lower the signal
In short: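 Human umbilical vein endothelial cells co-cultured with peripheral blood mononuclear cells, SAg system. E-selectin is measured by ELISA 24 h after dosing and fitted bidirectionally against DMSO. Cytotoxicity is checked by SRB staining of parallel cultures.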

[8] = read-out: Monokine induced gamma interferon (MIG), CXCL9 (gene 4283); experiment: BSK_SAg_MIG: BioMAP Diversity Plus: SAg Assay for Monokine induced gamma interferon (MIG) Biomarker Activity (AID 2283092); details: primary human HUVEC with PBMC; actives raise or lower the signal
In short: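 Values reflect bidirectional fitting of ELISA-measured MIG against DMSO vehicle, taken 24 h after dosing of a co-culture of human umbilical vein endothelial cells and peripheral blood mononuclear cells.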

[9] = BSK_SAg_PBMCCytotoxicity: PBMC Cytotoxicity Assessment in the BioMAP Diversity Plus: SAg Assay (AID 2283093); details: primary human HUVEC with PBMC;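 note: PBMC viability measured as Alamar Blue reduction fluorescence at 546/580 nm; fitted both ways against DMSO so a hit may be loss or gain of signal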;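 for AC50: PBMC superantigen activated with SEB plus TSST-1 one hour after compound addition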
In short: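 HUVEC/PBMC co-culture; PBMC exposed to chemical 1 h before SEB and TSST-1 activation (20 ng/mL each), incubated 90 h, then Alamar Blue 6 h, fluorescence 546/580 nm. Bidirectional fit versus DMSO baseline.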

[10] = read-out: Interleukin-8 (IL8), CXCL8 (gene 3576); experiment: BSK_SAg_IL8: BioMAP Diversity Plus: SAg Assay for Interleukin-8 (IL8) Biomarker Activity (AID 2283094); details: primary human HUVEC with PBMC; actives raise or lower the signal
In short: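 In this co-culture of human umbilical vein endothelium with peripheral blood mononuclear cells, IL-8 is assayed by ELISA at 24 h. DMSO serves as baseline for bidirectional curve fitting.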

[11] = BSK_SAg_Proliferation: Cell Proliferation Assessment in the BioMAP Diversity Plus: SAg Assay (AID 2283095); details: primary human HUVEC with PBMC;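 note: relative cell number as total protein by SRB absorbance in sub-confluent culture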
In short: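 Readout is SRB-stained protein (560 nm) in a primary human HUVEC and PBMC co-culture; sub-confluent cultures are read at 96 h. Activity is fitted bidirectionally using DMSO as baseline.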

[12] = BSK_SAg_SRB: Viability Assessment in the BioMAP Diversity Plus: SAg Assay (AID 2283096); details: primary human HUVEC with PBMC;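 note: cells read one day after compound addition; hits may be either gain or loss of signal compared with DMSO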
In short: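 Human umbilical vein endothelial cells co-cultured with PBMC, read 24 h after compound dosing. Total protein measured by sulforhodamine B staining (0.1% SRB after 10% TCA fixation, absorbance 560 nm); bidirectional fit versus DMSO baseline.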

[13] = molecular target: human CYP2A6, CYP2A6 (gene 1548) (UniProt P11509); experiment: NVS_ADME_hCYP2A6: NovaScreen (NVS) CYP450-related Enzyme Activity (ADME) Assay for human CYP2A6 (AID 2283099; active = hit-call score of the fitted dose curve at least 0.9, where 1 is the maximum)
In short: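 Recombinant human CYP2A6 expressed in insect cells, cell-free; fluorogenic substrate turnover read by fluorescence intensity 0.5 h after dosing. Primary screen 10 uM in duplicate, then concentration-response up to 20 uM; acetonitrile as negative control.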

[14] = molecular target: human CYP2B6, CYP2B6 (gene 1555) (UniProt P20813); experiment: NVS_ADME_hCYP2B6: NovaScreen (NVS) CYP450-related Enzyme Activity (ADME) Assay for human CYP2B6 (AID 2283101; active = hit-call score of the fitted dose curve at least 0.9, where 1 is the maximum)
In short: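 Compounds were first screened in duplicate at 10 uM against recombinant enzyme, with the fluorescent product measured after 1 hour. Active compounds were retested over a concentration series. Loss of fluorescence versus acetonitrile control was scored as reduced enzyme activity.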

[15] = molecular target: human CYP19A1, CYP19A1 (gene 1588) (UniProt P11511); experiment: NVS_ADME_hCYP19A1: NovaScreen (NVS) CYP450-related Enzyme Activity (ADME) Assay for human CYP19A1 (AID 2283098; active = hit-call score of the fitted dose curve at least 0.9, where 1 is the maximum)
In short: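 Recombinant enzyme in a cell-free format, read 0.5 h after dosing by fluorescence from a fluorogenic substrate. Loss of signal was fitted against acetonitrile as baseline. Primary screen in duplicate at 10 uM, actives then tested in concentration series.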

[16] = molecular target: human CYP1A1, CYP1A1 (gene 1543) (UniProt P04798); experiment: NVS_ADME_hCYP1A1: NovaScreen (NVS) CYP450-related Enzyme Activity (ADME) Assay for human CYP1A1 (AID 2283100; active = hit-call score of the fitted dose curve at least 0.9, where 1 is the maximum)
In short: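 Recombinant CYP1A1 with a fluorogenic substrate, cell-free, read 1 h after dosing; acetonitrile as negative control. Single-concentration screen at 10 uM in duplicate, then concentration-response up to 20 uM for chemicals meeting ~30% inhibition threshold.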

Measured: AC50

human CYP2B6, CYP2B6 (gene 1555), sequence (P20813 whole entry, looked up): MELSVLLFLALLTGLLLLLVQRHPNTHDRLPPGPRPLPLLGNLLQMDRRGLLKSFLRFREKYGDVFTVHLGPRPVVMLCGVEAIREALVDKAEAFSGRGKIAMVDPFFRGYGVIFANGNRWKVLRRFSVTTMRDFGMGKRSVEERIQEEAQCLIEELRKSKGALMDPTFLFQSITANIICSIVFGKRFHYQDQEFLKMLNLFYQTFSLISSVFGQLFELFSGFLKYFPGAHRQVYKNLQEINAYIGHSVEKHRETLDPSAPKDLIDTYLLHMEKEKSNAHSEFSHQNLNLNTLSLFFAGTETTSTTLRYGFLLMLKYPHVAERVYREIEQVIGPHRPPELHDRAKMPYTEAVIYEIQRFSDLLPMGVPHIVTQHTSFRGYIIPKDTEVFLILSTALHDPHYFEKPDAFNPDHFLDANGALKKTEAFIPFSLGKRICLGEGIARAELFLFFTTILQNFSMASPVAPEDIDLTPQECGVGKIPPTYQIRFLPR
E-selectin (Homo sapiens), sequence (P16581 whole entry, looked up): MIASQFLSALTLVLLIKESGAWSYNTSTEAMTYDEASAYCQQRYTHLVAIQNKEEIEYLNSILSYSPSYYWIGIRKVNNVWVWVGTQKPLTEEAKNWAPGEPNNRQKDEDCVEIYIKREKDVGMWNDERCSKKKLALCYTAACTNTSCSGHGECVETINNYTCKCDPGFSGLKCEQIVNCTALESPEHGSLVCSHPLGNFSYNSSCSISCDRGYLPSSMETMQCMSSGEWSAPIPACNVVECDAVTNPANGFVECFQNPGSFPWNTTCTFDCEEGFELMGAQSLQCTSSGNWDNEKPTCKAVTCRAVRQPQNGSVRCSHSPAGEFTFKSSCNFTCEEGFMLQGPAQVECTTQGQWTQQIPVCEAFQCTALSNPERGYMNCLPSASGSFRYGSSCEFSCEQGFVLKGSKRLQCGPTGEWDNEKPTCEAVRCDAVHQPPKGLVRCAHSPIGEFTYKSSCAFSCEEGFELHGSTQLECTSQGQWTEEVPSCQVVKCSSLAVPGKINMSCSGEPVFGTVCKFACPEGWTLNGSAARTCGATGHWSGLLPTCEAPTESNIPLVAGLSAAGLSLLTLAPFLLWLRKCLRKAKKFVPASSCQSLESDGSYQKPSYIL
human CYP1A1, CYP1A1 (gene 1543), sequence (P04798 whole entry, looked up): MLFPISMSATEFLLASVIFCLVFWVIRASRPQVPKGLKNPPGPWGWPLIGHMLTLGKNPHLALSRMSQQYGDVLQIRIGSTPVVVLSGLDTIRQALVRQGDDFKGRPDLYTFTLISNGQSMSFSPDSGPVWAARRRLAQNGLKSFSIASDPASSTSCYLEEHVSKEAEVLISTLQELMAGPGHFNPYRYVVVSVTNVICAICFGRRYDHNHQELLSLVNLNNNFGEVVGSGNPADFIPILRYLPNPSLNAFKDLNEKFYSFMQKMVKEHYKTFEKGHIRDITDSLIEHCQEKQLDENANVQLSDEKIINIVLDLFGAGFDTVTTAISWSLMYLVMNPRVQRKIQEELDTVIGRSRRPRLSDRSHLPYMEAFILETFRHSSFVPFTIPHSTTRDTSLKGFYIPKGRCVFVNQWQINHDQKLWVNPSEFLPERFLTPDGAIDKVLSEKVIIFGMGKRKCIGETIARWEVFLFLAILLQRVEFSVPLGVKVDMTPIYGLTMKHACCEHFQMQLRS
human CYP2A6, CYP2A6 (gene 1548), sequence (P11509 whole entry, looked up): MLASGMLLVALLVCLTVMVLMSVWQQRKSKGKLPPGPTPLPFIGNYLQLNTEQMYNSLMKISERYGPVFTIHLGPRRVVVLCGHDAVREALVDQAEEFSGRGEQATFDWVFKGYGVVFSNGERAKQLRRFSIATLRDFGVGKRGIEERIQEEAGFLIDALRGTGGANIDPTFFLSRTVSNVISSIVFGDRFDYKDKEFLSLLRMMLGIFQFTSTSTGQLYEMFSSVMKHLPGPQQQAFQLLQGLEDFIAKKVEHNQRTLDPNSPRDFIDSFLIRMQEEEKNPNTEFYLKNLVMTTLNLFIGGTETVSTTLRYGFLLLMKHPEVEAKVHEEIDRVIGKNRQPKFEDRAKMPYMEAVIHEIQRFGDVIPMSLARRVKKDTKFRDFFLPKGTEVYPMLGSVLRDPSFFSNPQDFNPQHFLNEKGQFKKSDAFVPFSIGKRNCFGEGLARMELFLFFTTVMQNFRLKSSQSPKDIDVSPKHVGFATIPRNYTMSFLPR
human CYP19A1, CYP19A1 (gene 1588), sequence (P11511 whole entry, looked up): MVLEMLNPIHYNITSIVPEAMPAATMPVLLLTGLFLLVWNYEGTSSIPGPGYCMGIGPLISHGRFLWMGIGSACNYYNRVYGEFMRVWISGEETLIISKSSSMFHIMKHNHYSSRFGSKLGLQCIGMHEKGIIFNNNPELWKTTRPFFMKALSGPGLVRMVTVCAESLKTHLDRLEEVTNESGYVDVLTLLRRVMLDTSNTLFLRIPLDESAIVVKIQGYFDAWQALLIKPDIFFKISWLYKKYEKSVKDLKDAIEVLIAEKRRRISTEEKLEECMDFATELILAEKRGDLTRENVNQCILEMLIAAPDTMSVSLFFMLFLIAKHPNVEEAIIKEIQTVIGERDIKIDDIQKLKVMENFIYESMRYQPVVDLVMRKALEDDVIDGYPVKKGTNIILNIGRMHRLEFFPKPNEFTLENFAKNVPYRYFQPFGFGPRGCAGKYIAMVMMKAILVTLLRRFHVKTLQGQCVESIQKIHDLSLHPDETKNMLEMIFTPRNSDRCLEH

O=[N+]([O-])c1ccc(O)cc1
not listed: [15] | [16]
inactive: all other assays above

c1ccc2c(c1)Cc1ccccc1-2
not listed: [13] | [14] | [15] | [16]
inactive: all other assays above

CC(C)(C)c1ccc(O)c(C(C)(C)C)c1
active: [1] 26.7 µM | [2] 16.9 µM | [3] 13.4 µM | [4] 20 µM | [5] 19.4 µM | CD38, CD38 (gene 952) 14.5 µM | CD40, CD40 (gene 958) 20 µM | CD69, CD69 (gene 969) 24.8 µM | [6] 23.6 µM | [7] 11.9 µM | [8] 28.7 µM | [9] 12.9 µM | [10] 20 µM | [11] 10.8 µM | [12] 16.6 µM

CCCCCCCCCCCCc1ccccc1S(=O)(=O)O
not listed: [13] | [14] | [15] | [16]
inactive: all other assays above

Cc1cc(CCN2CCN(c3nsc4ccccc34)CC2)cc2c1NC(=O)CC2(C)C
inactive: [15] | [16]
active: [1] 26.8 µM | [2] 5.37 µM | [3] 15.3 µM | [4] 32.8 µM | [5] 26 µM | CD38, CD38 (gene 952) 13.4 µM | CD40, CD40 (gene 958) 14.2 µM | CD69, CD69 (gene 969) 14.4 µM | [6] 11.3 µM | [7] 11.8 µM | [8] 17.3 µM | [9] 13 µM | [10] 20 µM | [11] 8.05 µM | [12] 33.9 µM

Nc1cccc2c(N)cccc12
active: [2] 12.9 µM | [9] 13.7 µM | [11] 17.5 µM | [14] 7.14 µM
not listed: [8] | [13] | [15]
inactive: all other assays above

Oc1cc2ccccc2c2ccccc12
inactive: [13]
active: [1] 11.1 µM | [2] 3.34 µM | [3] 7.85 µM | [4] 9.95 µM | [5] 9.03 µM | CD38, CD38 (gene 952) 10 µM | CD40, CD40 (gene 958) 9.94 µM | CD69, CD69 (gene 969) 8.99 µM | [6] 7.84 µM | [7] 8.61 µM | [8] 10.8 µM | [9] 3.93 µM | [10] 9.87 µM | [11] 3.62 µM | [12] 9.94 µM | [16] 5.31 µM | [14] 1.31 µM

— PubChem BioAssay (EPA / NIEHS)
